# TDP43 rescue: inhibitors of TDP-43 toxicity in yeast. TDP-43 expressing yeast growth rescue, BacTiter-Glo, 24 h. Potency, µM (titrated, usually from 46.1 µM), inactives show at the highest dose growth rescue (activation), most hits filed as activators. actives 1.8% (n = 410,000). AID 652104; note: % of control where 0% means no effect; nearly all actives have a fitted effect of over 50% in size
#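 Luminescence from BacTiter-Glo reports growth of TDP-43-expressing yeast after 24 hr at 30 deg C with compound. Cells were raffinose-pregrown to mid-log, then seeded in galactose medium at OD600=0.02.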
# aSyn rescue: alpha-synuclein toxicity inhibition in yeast. Yeast expressing alpha-synuclein, growth rescue, BacTiter-Glo, 24 h. Potency, µM (titrated, usually from 46.1 µM), inactives show at the top dose growth rescue (activation), actives largely listed as activators. actives 0.14% (n = 370,000); note: % of control where 0% means no effect; nearly all actives have a fitted effect of over 65% in size
#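 Rescue of yeast growth: cells expressing toxic alpha-synuclein, induced in galactose at OD600 0.02, incubated with compound 24 h at 30 C. ATP luminescence quantified growth; inhibitors of toxicity appear as activators.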
# ERG Ets-DNA blk: blocks human ERG Ets domain binding to DNA; P11308; fluorescence polarization, His-ERG Ets domain / labelled DNA; Potency, µM (series often up to 76.9 µM), inactives show at the top dose FP activity, negative = inhibition, usual class: inhibitors; actives 0.028% (n = 370,000); AID 624246; active = well fitted inhibition curve with a large enough effect in the polarisation, with a control signal flat; inconclusive = small, poorly fitted or top-dose-only effect, or effect the other way, or a change in a side signal; inactive = no such curve, though single readings can be large or run the other way; the % refers to the polarisation;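 note: polarization taken with two DNA probes labelled with fluorescein and Texas red; % of control where 0% means no effect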
# Target sequence (P11308 whole entry, looked up, the tested form may be a part): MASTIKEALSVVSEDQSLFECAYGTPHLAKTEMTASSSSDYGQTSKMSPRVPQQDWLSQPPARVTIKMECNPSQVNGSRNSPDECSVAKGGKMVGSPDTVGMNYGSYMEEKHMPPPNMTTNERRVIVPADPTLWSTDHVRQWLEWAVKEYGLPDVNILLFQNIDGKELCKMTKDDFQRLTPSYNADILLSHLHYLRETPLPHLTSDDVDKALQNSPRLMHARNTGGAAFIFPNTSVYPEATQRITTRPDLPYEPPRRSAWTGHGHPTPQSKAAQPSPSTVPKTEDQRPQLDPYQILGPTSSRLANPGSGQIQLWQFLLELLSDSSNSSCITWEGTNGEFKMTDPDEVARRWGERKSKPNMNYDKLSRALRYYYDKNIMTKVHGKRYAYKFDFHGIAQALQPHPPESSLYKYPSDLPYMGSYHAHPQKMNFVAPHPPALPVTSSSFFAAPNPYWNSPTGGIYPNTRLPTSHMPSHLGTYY
#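 His-tagged ERG Ets domain (1 uM in the protein solution; 300mM KCl, 50mM Tris-HCl, 1mM EDTA, 1mM DTT, pH 7.5) received compound, then a probe mix of 5 nM fluorescein-DNA and 100nM Texas-615-DNA. Fluorescence polarization was read for both dyes.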
# Abeta rescue: A-beta toxicity reversal in yeast | actives 0.063% (n = 410,000) | Potency, µM (titrated, usually from 46.1 µM), actives largely listed as activators | yeast expressing A-beta42, growth rescue, OD600, 48 h; response scale: 0% DMSO, 100% iron-clioquinol control; note: nearly all actives have a fitted effect of over 55% in size
#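 Yeast growth medium received pinned compounds, then yeast cells expressing toxic A-beta were added; plates incubated at 30 C for 48 hr. Growth read as absorbance at 600 nm, normalized to DMSO and equimolar FeCl3 plus clioquinol controls.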
# Mito fusion act: blocks mitochondrial division or promotes mitochondrial fusion. actives 0.23% (n = 320,000). S. cerevisiae fusion-defective mutant growth rescue, CellTiterGlo 48 h. Potency, µM (doses to about 46.1 µM), inactives show at the highest dose growth rescue (activation), usual class: activators; note: % of control where 0% means no effect; nearly all actives have a fitted effect of over 45% in size
#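 Read-out: ATP-based luminescence (CellTiterGlo, 10 min ambient) reporting growth of fusion-defective ts yeast after 48 hours at 37C on glycerol/ethanol YPEG medium in the presence of compound.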
# FUS suppressor: rescues growth of FUS-expressing yeast; S. cerevisiae FUS-expressing, growth rescue, OD600, 24 h; actives 0.24% (n = 390,000); Potency, µM (top dose mostly 76.6 µM), usual class: activators;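 note: plate controls were DMSO vehicle for no effect and reference control for full effect; nearly all actives have a fitted effect of over 55% in size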
#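 Absorbance at 600 nm, taken 24hr after compound addition, measured rescue of FUS-yeast growth at 30C. Induction used 2% galactose with seeding at OD 0.005. Controls: CP55940 from 92uM final, DMSO only.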
# * = called active by the depositor; i = inactive; ? = inconclusive; nt = no result given; ! = a repeat was not active; [ ] = another dose, or the depositor's remark. Shown are actives, neighbours in structure and some others; about 2.2% of the full set was active somewhere. Unless noted, calls come from the whole dose curve; as a rule, active = well fitted curve in the direction sought with a large enough effect; inconclusive = small, poorly fitted or top-dose-only effect, or another doubt; inactive = no such curve, though single readings can be large; an effect the other way counts as inactive or inconclusive. Potency is the fitted concentration of half-maximal effect.
SMILES,TDP43 rescue,aSyn rescue,ERG Ets-DNA blk,Abeta rescue,Mito fusion act,FUS suppressor
Cc1ccc(Cl)cc1N1CCN(C(=O)c2ccc(C)c(-n3c(C)nc4cccnc43)c2)CC1,7%,nt,5%,i,nt,22µM*
CCN(CC)C(=O)c1sc2c(c1C)c(=O)n(-c1ccc(OC)cc1OC)c(=O)n2CC(=O)c1ccccc1,-16%,1%,-10%,i,3%,?
CCCC[C@@]1(C2CCCC2)Cc2cc(OCC(=O)O)c(Cl)c(Cl)c2C1=O,13%,-48%,5%,i,21µM*!,i
COC(=O)c1cc(-c2ccc(C)cc2)c2c(=O)n(C)c(=O)n(C)c2n1,14%,nt,5%,i,nt,i
CCOc1cc(/C=C2\COc3ccccc3C2=O)cc(Br)c1OCC(=O)N(C)C,22µM*,?,1%,i,-56%,?
Clc1ccccc1OCc1nn2c(-c3ccncc3)nnc2s1,11%,-10%,nt,i,7%,i
CCOC(=O)/C(C#N)=C/c1c(OCC)n(CC)c2ccccc12,13µM*,9%,-1%,i,21%,nt
CS(=O)(=O)Nc1ccccc1Oc1ccccc1,12%,2%,4%,i,-3%,i
Cc1ccc(C)c(NC(=O)c2cnc(N3CCCC3)nc2C)c1,14µM*,nt,0%,i,nt,i
COc1ccc(OC)c(-c2csc(NC(=O)Cn3[nH]c(=O)c4ccccc4c3=O)n2)c1,-20%,-3%,4%,i,9%,40µM*
CC1CCN(C(=O)c2ccc(-c3ccccc3Cl)o2)CC1,-13%,1%,1%,i,16µM*,i
CC1(C(=O)NS(=O)(=O)c2cccc(OC(F)F)c2)CCN1C(=O)CC1CCCC1 (centres undefined),23%,4%,nt,i,nt,i
O=C1c2ccccc2C(=O)N1CCSc1n[nH]c(=S)s1,20µM*,10%,13%,i,6%,nt
CCCCCCOc1ccc(C(=O)O)cc1C#N,22µM*,-17%,-2%,i,?,nt
COc1ccc(NC(=O)c2ccc(OC(=S)N(C)c3ccc(OC)cc3)cc2)cc1,-6%,-7%,-13%,i,1%,i
Cc1nc(-c2cccc(NC(=O)Nc3ccc([N+](=O)[O-])cc3)c2)no1,7%,-9%,-1%,i,nt,i
CC(=O)N1CCc2cc(Br)cc(S(=O)(=O)N3CCN(c4cccc(C(F)(F)F)c4)CC3)c21,-8%,nt,0%,i,nt,i
O=C(Nc1ccccc1)C1Cc2c(-c3ccco3)ccnc2O1 (centres undefined),25µM*,?,nt,i,nt,i
CCC(=O)N1CCc2cc(Br)cc(S(=O)(=O)N3CCCC(C(=O)Nc4ccc(C(C)C)cc4)C3)c21 (centres undefined),-8%,nt,0%,i,nt,8.9µM*
Cc1ccc2c(=O)cc(C(=O)Nc3c(C(=O)c4ccc(F)cc4)oc4ccccc34)oc2c1C,6%,nt,0%,i,nt,i
O=C1CCC(=O)N1c1ccc(NCc2ccccc2Cl)c([N+](=O)[O-])c1,22µM*,7%,0%,i,6%,i
COc1ccccc1-n1cc(CN2CCc3onc(-c4ccc(Br)cc4)c3C2=O)nn1,15%,6%,nt,i,nt,i
CCOC(=O)C1C(=O)C=C(c2cccc(NS(C)(=O)=O)c2)CC1c1ccco1 (centres undefined),4%,-4%,0%,i,-3%,i
CCN(CC)C(=O)C1CCN(S(=O)(=O)c2c(C)noc2/C=C/c2cccc(OC)c2)CC1,11%,nt,1%,i,nt,?
O=S1(=O)C=C(Sc2nc3cc(Cl)ccc3o2)c2ccccc21,13µM*,-8%,-4%,i,-16%,i
SMILES,TDP43 rescue,aSyn rescue,ERG Ets-DNA blk,Abeta rescue,Mito fusion act,FUS suppressor
O=C(NCCc1ccccc1)c1cnc2sc(N3CCOCC3)nn2c1=O,-8%,nt,6%,i,nt,i
O=C(c1sc2cc(F)ccc2c1Cl)N1CCN(c2ccccc2)CC1,18µM*,0%,-6%,i,28%,i
CN1c2ccc(Cl)cc2-c2nc(SCC(=O)NCc3ccccc3)ncc2S1(=O)=O,18%,nt,2%,i,nt,i
Cc1ccccc1NC(=O)CSc1nnc(-c2cc(-c3ccccc3)n[nH]2)n1N,nt,nt,nt,nt,nt,i
N#Cc1ccc(C2=CC(=O)C[C@H](c3ccc4c(c3)OCO4)C2)cc1,18µM*,-2%,-9%,i,18%,?
COc1ccc2cc(C3=CCCC3(C)C(=O)O)ccc2c1 (centres undefined),3.5µM*,-38%,-4%,i,nt,i
COc1ccccc1CC(=O)Nc1nc(-c2ccc(F)c(F)c2)cs1,18µM*,-7%,1%,i,0%,i
O=c1c2ccccc2nnn1COc1cccc2ccccc12,13µM*,?,7%,i,-7%,i
COc1ccc(C2(c3ccc(OC)cc3)NC(=O)N(CC(=O)NC3(C#N)CCCC3)C2=O)cc1,6%,0%,nt,i,0%,nt
Cc1c2cnn(CC(=O)NCc3ccc(F)cc3)c(=O)c2c(C)n1Cc1cccc(Cl)c1,21%,nt,-1%,i,nt,i
C=CCn1c(N)c(C(=O)Nc2cccc(C)c2)c2nc3ccccc3nc21,25µM*,8%,-10%,i,-8%,i
CCN(CC)C(=O)C1CCN(S(=O)(=O)c2c(C)noc2/C=C/c2cccc(C)c2)CC1,0%,1%,7%,i,-7%,20µM*
CC(=O)CCC1C2C(O)C(C(C)C)C(OC(=O)/C=C/c3ccccc3)CC12C (centres undefined),20%,6%,-5%,i,3.5µM*,i
Cc1cccn2c(=O)c3cc(C(=O)Nc4ccc(Cl)c(Cl)c4)sc3nc12,28%,nt,1%,i,nt,i
Clc1ccc(/C=N\Nc2ccccc2)cc1,15%,13%,4%,i,-4%,i
O=C1CC(c2ccc3c(c2)OCCO3)Oc2ccccc21 (centres undefined),14µM*,-7%,1%,i,4%,i
CCCn1nc(C(=O)NCC2COc3ccccc3O2)c2ccccc2c1=O (centres undefined),22µM*,2%[1.84 µM],8%,i,26%,i
CCc1nonc1NC(=O)COc1cc(C)c(Cl)c(C)c1,-1%,-7%,12%,i,11µM*,i
Cc1cccc(C(=O)O/N=C(\N)Cc2ccc([N+](=O)[O-])cc2)c1,-2%,-66%,9%,i,-18%,i

# High-throughput results (PubChem)
